The nature of experiment [1]: chitosan synthesis blockers in C. neoformans – flow cytometry, Cibacron Brilliant Red staining (AID 1347148; call rule not given here;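 further: compound exposure lasted three days at 37 degrees C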). Particulars: Cryptococcus neoformans chitosan, stronger effect = lower value; at 10 µM unless noted. For orientation: A flow cytometer gives signals particle by particle.
Experiment [2] is described as follows: blockers of polyQ-driven CASP3 activation – cell-based (AID 1583). Particulars: polyglutamine-induced caspase-3 activation, cell assay; stronger effect = higher value;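 tested at 10 µM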.
The nature of experiment [3]: GFP-Q80 aggregate reduction, neuronal-like cells, cell-based, NGF-treated PC12, GFPQ80 (AID 1614).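 Further: lower means fewer inclusions and 0 means no inclusions at all.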 Particulars: PC12 NGF-treated GFP-polyQ80 inclusion reduction.
For experiment [4], the target named is ATP-dependent translocase ABCB1 (Homo sapiens) (UniProt P08183). As to the kind of experiment: P-glycoprotein substrate transport blockade – cell-based (AID 377; in the data active means fluorescence slope change above about 50%). The conditions noted are these: MDR1-expressing cells, fluorescent substrate accumulation slope; stronger effect = higher value; concentration not given here.
Sequence of ATP-dependent translocase ABCB1 (Homo sapiens) (P08183 whole entry, looked up): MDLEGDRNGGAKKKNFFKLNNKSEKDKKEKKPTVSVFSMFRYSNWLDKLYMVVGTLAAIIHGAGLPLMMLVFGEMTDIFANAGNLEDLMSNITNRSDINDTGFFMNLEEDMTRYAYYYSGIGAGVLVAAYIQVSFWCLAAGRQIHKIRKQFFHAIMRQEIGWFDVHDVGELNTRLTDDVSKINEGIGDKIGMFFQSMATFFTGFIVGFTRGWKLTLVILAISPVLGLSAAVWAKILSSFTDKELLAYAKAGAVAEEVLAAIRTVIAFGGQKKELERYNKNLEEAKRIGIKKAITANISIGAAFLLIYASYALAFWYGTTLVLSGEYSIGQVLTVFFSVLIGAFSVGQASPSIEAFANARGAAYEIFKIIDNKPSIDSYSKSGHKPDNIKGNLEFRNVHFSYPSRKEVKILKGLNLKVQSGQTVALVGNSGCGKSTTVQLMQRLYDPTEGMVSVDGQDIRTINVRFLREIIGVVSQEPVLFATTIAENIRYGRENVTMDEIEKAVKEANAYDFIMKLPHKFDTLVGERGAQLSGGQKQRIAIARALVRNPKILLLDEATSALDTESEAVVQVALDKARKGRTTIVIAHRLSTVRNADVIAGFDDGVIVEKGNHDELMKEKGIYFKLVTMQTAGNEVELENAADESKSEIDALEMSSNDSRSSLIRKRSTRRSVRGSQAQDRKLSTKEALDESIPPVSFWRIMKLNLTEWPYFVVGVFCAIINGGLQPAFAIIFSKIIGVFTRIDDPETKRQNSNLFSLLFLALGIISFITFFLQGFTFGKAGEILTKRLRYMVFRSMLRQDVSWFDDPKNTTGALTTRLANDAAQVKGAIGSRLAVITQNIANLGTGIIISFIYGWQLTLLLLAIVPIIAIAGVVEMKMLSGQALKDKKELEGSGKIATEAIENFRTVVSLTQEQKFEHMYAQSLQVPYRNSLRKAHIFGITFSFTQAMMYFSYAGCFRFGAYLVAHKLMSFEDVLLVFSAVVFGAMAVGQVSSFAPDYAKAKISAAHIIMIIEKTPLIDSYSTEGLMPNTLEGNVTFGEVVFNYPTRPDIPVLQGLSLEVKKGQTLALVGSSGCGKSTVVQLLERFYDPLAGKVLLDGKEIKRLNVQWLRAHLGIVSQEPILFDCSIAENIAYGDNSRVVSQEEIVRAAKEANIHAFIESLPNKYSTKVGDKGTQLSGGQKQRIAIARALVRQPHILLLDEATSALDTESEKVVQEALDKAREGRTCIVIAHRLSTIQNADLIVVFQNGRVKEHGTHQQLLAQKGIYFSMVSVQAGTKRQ
A short description of experiment [5]: viability loss in pontine glioma line – cell-based, SU-DIPG-XVII, MIPE5.0, CellTiter-Glo, qHTS, dose response (AID 1347060).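 On AC50: cells exposed to compound for 48 hours before viability readout.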 Particulars: CellTiter-Glo ATP luminescence. (In general: ATP-based viability assays read luminescence as a measure of living cells.)
Experiment [6] in a line: viability loss in pontine glioma line – cell-based, JHH-DIPG-1, MIPE4.0, CellTiter-Glo, qHTS, dose response (AID 1347062; cut-off not given, nearly all actives have AC50 up to about 27 µM). Particulars: JHH-DIPG-1 viability, CellTiter-Glo ATP luminescence.
Experiment [7] in a line: viability loss in pontine glioma line – cell-based, SU-DIPG-XIII, MIPE5.0, CellTiter-Glo, qHTS, dose response (AID 1347064; cut-off not given, nearly all actives have AC50 up to about 23 µM;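 on AC50: cells exposed to compound for 48 hours before the viability read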). Particulars: CellTiter-Glo ATP luminescence.
Experiment [8] is described as follows: viability loss in pontine glioma line – cell-based, SU-DIPG-XXV, MIPE5.0, CellTiter-Glo, qHTS, dose response (AID 1347065).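 Further: cells exposed to compound for 48 hours before ATP readout.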 Particulars: CellTiter-Glo ATP luminescence.
A short description of experiment [9]: growth inhibition of DIPG cells – cell-based, MIPE4.0 library, CellTiter-Glo luminescence, qHTS (AID 1347066; cut-off not given, nearly all actives have AC50 up to about 30 µM;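 further: cells exposed to compound for 48 hours before readout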). The conditions noted are these: SU-DIPG-VI viability, CellTiter-Glo ATP luminescence.
Experiment [10] is described as follows: JHH-DIPG-1 glioma cell viability, MIPE5.0 library, CellTiter-Glo luminescence, qHTS (AID 1347067).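 Further: cells exposed to compound for 48 hours before readout.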 The conditions noted are these: JHH-DIPG-1 glioma viability, CellTiter-Glo ATP luminescence.
A short description of experiment [11]: growth inhibition of DIPG cells – cell-based, MIPE5.0 library, qHTS (AID 1347068; cut-off not given, nearly all actives have IC50 up to about 30 µM;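 on IC50: cells exposed to compound for 48 hours before viability readout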). The conditions noted are these: SU-DIPG-XXV viability.
Experiment [12] is described as follows: viability loss in pontine glioma line – cell-based, SU-DIPG-IV, MIPE4.0, CellTiter-Glo, qHTS, dose response (AID 1347063; cut-off not given, nearly all actives have AC50 up to about 30 µM;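 further: compound exposure lasted 48 hours before the viability readout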). Particulars: CellTiter-Glo ATP luminescence.
Experiment [13] can be described thus: compounds altering HSF1 focus formation in cells – imaging, Selleck Cancer Library (AID 1347162; in the data active means plate-normalised HSF1 focus index below about 0.46). Particulars: human cells, HSF1 nuclear foci imaging, at 10 µM; SSMD: measured here: HSF1 foci SSMD mean; cell count: measured here: cell number; plate-normalised HSF1 focus index: stronger effect = lower value.
Experiment [14] in a line: viability loss in pontine glioma line – cell-based, SU-DIPG-XIII, MIPE4.0, CellTiter-Glo, qHTS, dose response (AID 1347061; cut-off not given, nearly all actives have AC50 up to about 37 µM;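 further: cells exposed to compound for 48 hours before readout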). Particulars: CellTiter-Glo ATP luminescence.

Data on 14 molecules can be found in PubChem BioAssay.

The inhibition is the change of the read-out against control, counted positive when it falls. The AC50 is the concentration at which the activity in the assay is half-maximal. As usually defined, the IC50 is the concentration that gives 50% inhibition.

The structures appear in SMILES notation. Records with an inconclusive call do not appear. Activity calls are given as the source filed them. Unless noted, cut-off not given; nearly all actives show AC50 up to about 26 µM.

For `c1ccc2c(c1)[I+]c1ccccc1-2`, the fold fluorescence in [1] is 9.07 [at 179.1 µM] (inactive).

As to `C[N+](C)(C)CC#CCN1CCCC1=O`, the inhibition in experiment [2] was 23.8%. The inclusion score in [3] is 2.

`c1cncc(C2=NCCC2)c1`: the fluorescence slope change in experiment [4] is 24.1% (inactive).

For `COC(=O)[C@@H](N)CCCN=C(N)N[N+](=O)[O-]`, the outcome in experiment [5], in experiment [6], in experiment [7], in experiment [8], in [9] and in experiment [10] was inactive. Moreover, the molecule was called inactive in experiment [11]. In addition, in experiment [1], the fold fluorescence is 4.22 [at 214.4 µM] (inactive).

As to `CN1CCc2cc3c(cc2[C@H]1[C@@H]1OC(=O)c2c1ccc1c2OCO1)OCO3`, the fluorescence slope change in [4] is 0.5% (inactive). Moreover, in experiment [2], the inhibition was -6.49%. This molecule gave an inclusion score in experiment [3] of 1.5.

With `O=C1C2CCN(CC2)C1(CO)CO`, the fold fluorescence in experiment [1] was 9.13 [at 269.9 µM] (inactive).

Turning to `COc1ccc(C(=O)c2c(C)n(CCN3CCOCC3)c3cc(I)ccc23)cc1`, the AC50 is 20.9 µM (active) in experiment [12]; 23.5 µM (active) in experiment [7]; 16.6 µM (active) in experiment [8]; 23.5 µM (active) in experiment [9]; 23.5 µM (active) in [10].

In the case of `CC(C)(c1ccc(OCC2CO2)cc1)c1ccc(OCC2CO2)cc1` (stereo unspecified), the fold fluorescence in experiment [1] was 8.02 [at 146.9 µM] (inactive).

With `CC(=O)N(C)c1cccc(-c2ccnc3c(C(=O)c4cccs4)cnn23)c1`, the molecule was classed as inactive in experiment [6], in experiment [12] and in experiment [9].

`CC(C)[C@@]1(NC(=O)[C@@H]2C[C@@H]3c4cccc5[nH]cc(c45)C[C@H]3N(C)C2)O[C@@]2(O)[C@@H]3CCCN3C(=O)[C@H](Cc3ccccc3)N2C1=O`: the fluorescence slope change in [4] is 195% (active).

Regarding `O=C(O)C1=CCCN(CCOC(c2ccc(C(F)(F)F)cc2)c2ccc(C(F)(F)F)cc2)C1`, the result in [5], in [10] and in [11] was inactive.

As for `CN(C)CCN(C)CCc1ccc(Cl)c(Cl)c1`, the molecule was called inactive in experiment [5], in experiment [6], in experiment [12], in experiment [7], in experiment [8] and in [9]. Also, the molecule was called inactive in experiment [11]. The molecule further showed an SSMD in experiment [13] of 1.43. In addition, the cell count in [13] turned out to be 7160. Moreover, the plate-normalised HSF1 focus index in experiment [13] is 1.09 (inactive).

Take `C[C@H]1CCC/C=C/C2C[C@H](O)C[C@H]2[C@H](O)/C=C/C(=O)O1` (stereo partly specified): the half-maximal activity concentration (AC50) in experiment [5] is 0.0661 µM (active); in [7], 0.235 µM (active); in experiment [8], 0.263 µM (active); in experiment [10], 0.235 µM (active). For the same molecule, the call in experiment [14], in experiment [6], in experiment [12] and in experiment [9] was inactive. Further, the half-maximal inhibitory concentration (IC50) in [11] is 0.209 µM (active). Besides, the fold fluorescence in experiment [1] is 10.7 [at 178.3 µM] (inactive).

Regarding `Cc1cc(SCc2sc(-c3ccc(C(F)(F)F)c(F)c3)nc2C)ccc1OCC(=O)O`, the molecule was classed as inactive in [5], in experiment [14], in experiment [12], in [7], in [8] and in experiment [9]. The result in experiment [11] was inactive.
